Screens deposited in PubChem BioAssay by The Scripps Research Institute Molecular Screening Center.
GPR151 ag = activators of human GPR151, primary screen, cell-based, PathHunter beta-arrestin, luminescence. G-protein coupled receptor 151 (Homo sapiens), Q8TDV0. PathHunter beta-arrestin GPR151 cells. activation, % at 11.2 µM. 650,000 compounds, 1% hits. AID 1508602, 2020; in the data active means activation above about 4.9%
MITF primary = MITF inhibitors, primary screen, biochemical, AlphaScreen, human; Microphthalmia-associated transcription factor (Homo sapiens), O75030; AlphaScreen MITF homodimerization, bead proximity signal; inhibition, % at 2.6 µM; 650,000 compounds, 0.91% hits; AID 1259374, 2018; in the data active means inhibition above about 50%
Target sequence (O75030 whole entry, looked up): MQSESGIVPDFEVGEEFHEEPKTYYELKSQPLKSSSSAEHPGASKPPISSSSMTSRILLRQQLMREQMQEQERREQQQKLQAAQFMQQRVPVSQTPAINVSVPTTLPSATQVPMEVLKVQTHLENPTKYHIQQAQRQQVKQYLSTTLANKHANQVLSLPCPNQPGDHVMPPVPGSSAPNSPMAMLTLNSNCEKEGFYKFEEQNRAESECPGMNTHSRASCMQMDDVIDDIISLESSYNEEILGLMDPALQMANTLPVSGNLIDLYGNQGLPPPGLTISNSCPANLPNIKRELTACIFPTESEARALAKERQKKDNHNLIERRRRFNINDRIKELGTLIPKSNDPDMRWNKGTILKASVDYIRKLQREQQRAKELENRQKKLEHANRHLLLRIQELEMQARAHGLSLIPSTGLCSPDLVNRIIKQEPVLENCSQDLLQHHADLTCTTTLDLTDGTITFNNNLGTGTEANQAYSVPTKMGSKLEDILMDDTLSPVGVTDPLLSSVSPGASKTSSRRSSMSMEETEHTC
TEAD-YAP inh = TEAD-YAP interaction inhibition, primary screen, TEAD-YAP interaction inhibitor project, luminescence, HEK-TIYL cells | TEAD-Gal4/YAP UAS-luciferase luminescence | inhibition, % at 9.12 µM | 640,000 compounds, 1.4% hits; in the data active means inhibition above about 32%
FBW7 activator = FBW7 E3 ligase activators, primary screen, biochemical, AlphaScreen, human | normalized activity (activation), % at 26.1 µM | AlphaScreen FBW7–phospho-cyclin E peptide binding, activator screen | 650,000 compounds, 0.13% hits; in the data active means normalized activity above about 1.9%;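 further: purified mutant Fbw7 with reduced substrate affinity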
A number is an active result; n = inactive; x = no result shown. Hits are enriched below; roughly 3.5% of the tested compounds scored in any of these assays.

SMILES	GPR151 ag	MITF primary	TEAD-YAP inh	FBW7 activator
CCC(C)N(C(=O)CCl)C1CCS(=O)(=O)C1 (stereo unspecified)	n	n	56	n
O=C(Nc1cccc(O)c1)c1ccc(Br)cc1	n	n	36	n
CCCCC[C@H](O)/C=C/[C@H]1C=CC(=O)[C@@H]1CCCCCCC(=O)O	n	n	x	x
COc1cc(/C=C/C(=O)N2CCC=CC2=O)cc(OC)c1OC	n	n	78	n
COc1ccc(C(=O)Oc2ccc3c(c2)O/C(=C\c2ccncc2)C3=O)cc1OC	n	n	n	n
COC(=O)c1c(NC(=O)/C=C/C(=O)O)sc(C)c1-c1cc(C)ccc1C	n	n	42	n
CN1CCN(c2ccc(-c3cccc(Cl)c3)cn2)CC1	n	n	54.3	n
Cc1cc(C)nc(N/N=C/c2ccc(O)c(O)c2O)n1	n	52	n	n
CCN(CC)c1ccc(NC(=O)c2ccc3c4c(cccc24)CC3)cc1	n	n	51	n
O=C(Oc1ccc(/C=C/c2ccncc2)cc1)c1ccco1	n	n	35	n
COCCn1c(=NC(=O)c2cccc(OC)c2OC)sc2cc(OC)c(OC)cc21	n	n	n	n
CC(=O)c1ccc(Nc2ccc(-c3ccccc3F)nn2)cc1	n	n	57	n
CCN(c1ccccc1)c1cc(N2CCOCC2)c2nonc2c1[N+](=O)[O-]	n	n	n	n
O=C(CSc1nc2ccccc2c(=O)n1CC1CCC(C(=O)NCc2ccco2)CC1)Nc1nccs1 (stereo unspecified)	n	n	n	n
O=C(CSc1nc2ccc(NC(=O)c3ccccc3Cl)cc2s1)Nc1ccccc1	n	n	n	n
O=[N+]([O-])c1cccc(S(=O)(=O)N2CCCC(c3nc(-c4cccs4)no3)C2)c1 (stereo unspecified)	n	n	n	3.0
CCC(=O)Nc1nc(-c2ccc(OC)c(OC)c2)cs1	n	n	n	n
CCC(C(=O)O)N1C(=O)/C(=C\c2ccc(C)o2)SC1=S (stereo unspecified)	n	62	n	n
CC(=O)c1ccc(NC(=O)c2ccc(S(=O)(=O)N(C)C)cc2)cc1	n	n	n	n
O=C(N/N=C\c1cc(Br)ccc1O)c1ccccn1	n	58.5	n	n
COc1ccc(-c2cc(NCCO)ncn2)cn1	n	n	n	n
C#CCn1c(=NC(=O)CC)sc2cc(OC)ccc21	n	n	n	n
Clc1ccc(CNc2ncnc3sccc23)cc1	n	n	52	n
Cc1nnc(NC(=O)CSc2ccc(-c3ccc4c(c3)OCO4)nn2)s1	n	n	n	n
O=C(NCCCn1ccnc1)C1CC12CCN(C(=O)C1(c3ccccc3)CCCCC1)CC2 (stereo unspecified)	n	n	38.0	n
SMILES	GPR151 ag	MITF primary	TEAD-YAP inh	FBW7 activator
COC(=O)c1[nH]c2ccccc2c1Cl	n	n	n	n
CC1CCN(Cc2nnnn2CC(=O)N2CCC(N(C)C)C2)CC1 (stereo unspecified)	n	n	n	n
COc1ccc(N)cc1S(=O)(=O)Nc1ccc(Br)cc1	n	n	n	n
N[C@@H](Cc1ccc(F)cc1)c1nc2ccc(-c3cn[nH]c3)cc2c(=O)[nH]1	n	n	85	n
O=C(O)c1cc(-c2ccc(O)c(O)c2)nc2n[nH]c(-c3ccccc3)c12	n	81	n	n
CCOC(=O)C(C)Oc1cc(OC(C)C(=O)OCC)c2c3c(c(=O)oc2c1)CCCC3 (stereo unspecified)	n	n	n	n
Cc1ccccc1-c1cc(C(N)=O)c2ccccc2n1	n	n	n	n
c1ccc(Oc2cccc(CN3CCSCC3)c2)cc1	n	n	n	n
O=C(COc1ccc(Br)cc1)Nc1nccs1	n	n	34.6	n
CSc1nnc(C)c(=O)n1COC(=O)c1ccccc1I	n	n	n	n
O=[N+]([O-])c1ccc(Sc2nnnn2-c2ccccc2)c2ccncc12	n	n	49.8	n
CCCOC(=O)c1cccc(NC(=O)COc2ccccc2Cl)c1	n	n	44.7	n
CCc1ccc2oc(-c3cc(N)ccc3Cl)nc2c1	n	n	n	n
Cc1sc(NC(=O)CN(C(=O)c2ccccc2)C2CCCC2)c(C(N)=O)c1C	n	n	41.2	n
COc1cccc(Nc2ncnc3c2cnn3-c2ccc(Cl)cc2)c1	n	n	n	n
CSc1nc2ccsc2c(=O)n1-c1ccc(Br)cc1	n	n	n	n
CCC1=C[C@H]2CN(C1)Cc1c([nH]c3ccccc13)[C@@](C(=O)OC)(c1cc3c(cc1OC)N(C)[C@H]1[C@@](O)(C(=O)OC)[C@H](OC(C)=O)[C@]4(CC)C=CCN5CC[C@]31[C@@H]54)C2	n	n	56	n
O=C(Nc1ccc2oc(-c3ccccc3)nc2c1)c1cc([N+](=O)[O-])ccc1Br	n	n	36.0	n
COC(=O)C1=C(C)N(Cc2ccco2)C(=O)/C1=C\c1cc(C)n(-c2ccccc2F)c1C	n	72	n	n
Cc1cccc(NC(c2cccc(C)n2)c2ccc3ccc(C)nc3c2O)n1 (stereo unspecified)	n	n	n	n
CCOC(=O)CSc1nc2c(cc1C#N)CCCCC2	n	n	n	n
O=S(=O)(NCCN1CCN(c2ccccc2)CC1)c1cccc2nsnc12	n	n	n	n
OC1CCN(c2cccc(-c3ccnc(Nc4ccc(-n5ccnn5)cc4)n3)c2)CC1	n	n	37	n
COc1ccc(SCc2n[nH]c(=S)n2-c2ccccc2)cc1	n	n	n	n
COc1ccc(-c2cc(-c3ccccc3)c(C#N)c(S(C)=O)n2)cc1 (stereo unspecified)	n	n	53.1	n
SMILES	GPR151 ag	MITF primary	TEAD-YAP inh	FBW7 activator
CCOC(=O)c1c(-c2ccc(OC)cc2)csc1NC(=O)CSc1ncn[nH]1	n	n	34.5	n
COc1ccc(OCCCOc2cccc(C=O)c2)cc1	n	n	n	n
NC(=O)Nc1ccc(C(=O)OCC(=O)NC2CCCCC2)cc1	n	n	33.6	n
Nc1ncnc(N/N=C/c2ccc(O)cc2)c1[N+](=O)[O-]	n	n	67.9	n
COc1ccc(N=C2NC(=O)/C(=C\c3ccc(OCc4cccc5ccccc45)c(OC)c3)S2)cc1	n	n	n	n
CN1C(=O)/C(=C2\SC(=Nc3ccc(Br)cc3)NC2=O)c2ccccc21	n	n	n	n
Cn1c(SCC(=O)N(C2CCCCC2)C2CCS(=O)(=O)C2)nnc1C(F)(F)F (stereo unspecified)	n	n	n	n
